# RORg inh: blocks mouse ROR gamma transcriptional activity; P51450; 310,000 compounds, 5.4% hits; Drosophila S2 Gal4-RORgamma UAS-luciferase reporter, 20 h; Potency, µM (series often up to 53.6 µM), for the others: at the top dose activity change, negative = inhibition, usual class: inhibitors; further: on the % scale 0 is the no-effect control and ±100 the full control effect; nearly all actives have a fitted effect of over 60% in size
# Target sequence (P51450 whole entry, looked up, the tested form may be a part): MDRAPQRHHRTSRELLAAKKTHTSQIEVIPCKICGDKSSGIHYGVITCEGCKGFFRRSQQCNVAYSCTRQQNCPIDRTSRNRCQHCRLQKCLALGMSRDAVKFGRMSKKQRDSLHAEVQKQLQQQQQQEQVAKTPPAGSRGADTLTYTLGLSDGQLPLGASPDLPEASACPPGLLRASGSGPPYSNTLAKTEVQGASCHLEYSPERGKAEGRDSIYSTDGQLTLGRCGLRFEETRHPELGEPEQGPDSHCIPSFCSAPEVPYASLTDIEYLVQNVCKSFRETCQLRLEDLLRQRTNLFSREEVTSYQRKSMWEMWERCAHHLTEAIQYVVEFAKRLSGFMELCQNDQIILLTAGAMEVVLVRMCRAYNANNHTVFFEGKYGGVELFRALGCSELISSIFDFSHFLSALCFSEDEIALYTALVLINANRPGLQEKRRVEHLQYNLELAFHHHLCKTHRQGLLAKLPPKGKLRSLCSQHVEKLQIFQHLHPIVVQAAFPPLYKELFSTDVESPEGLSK
#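 Stably transfected Drosophila Schneider cells are the test system, with ROR gamma fused to Gal4 and luciferase under UAS control; luminescence is read after 20 hr of 700 uM copper sulfate induction at ambient temperature.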
# SW480 rerep: DNA re-replication induction in SW480 cells. Potency, µM (series often up to 46.1 µM), for the others: at the top dose re-replication activation, usual class: activators. 340,000 compounds, 1.8% hits. SW480 DNA re-replication, Hoechst DNA content imaging, 48 h. AID 624297; further: % of control where 0% means no effect; nearly all actives have a fitted effect of over 55% in size
#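 Treated cells incubate 48 hr (37 C, 5% CO2), are stained 40 min with Hoechst, and nuclear fluorescence is enumerated; a rise in nuclei with high DNA signal marks re-replication.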
# VP16 counter: inhibits Gal4-VP16 luciferase reporter, ROR gamma counter-screen | 310,000 compounds, 3.5% hits | Drosophila S2 Gal4-VP16 UAS-luciferase, luminescence, 20 h | Potency, µM (doses to about 53.6 µM), for inactives: top-dose activity, negative = inhibition, most hits filed as inhibitors;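 further: Gal4-VP16 expression switched on by copper sulfate through the metallothionein promoter; on the % scale 0 is the no-effect control and ±100 the full control effect; nearly all actives have a fitted effect of over 50% in size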
# MCF10A rereplic: inducers of DNA re-replication in MCF 10A breast cells. 350,000 compounds, 2.9% hits. MCF 10A DNA re-replication, Hoechst nuclear intensity, 48 h. Potency, µM (series often up to 46.1 µM), inactives show top-dose activity, positive = re-replication, hits mostly activators; further: % of control where 0% means no effect; nearly all actives have a fitted effect of over 50% in size
# ELG1 repair inh: inhibitors of ELG1-dependent DNA repair in HEK293T cells; Potency, µM (series often up to 46.1 µM), for inactives: top-dose activity change, negative = inhibition, hits mostly inhibitors; AID 504467; 330,000 compounds, 2.3% hits; HEK293T ELG1-luciferase reporter, luminescence, 16 h; DNA damage induced by 5-fluorouridine; further: on the % scale 0 is the no-effect control and ±100 the full control effect; nearly all actives have a fitted effect of over 55% in size
#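 Step one: seed 2,000 cells per well. Step two: pin-transfer compound or DMSO alongside 5-fluorouridine. Step three: incubate 16 hr, 37 °C, 5% CO2. Step four: add ONE-Glo, wait 30 min, read luminescence.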
# * = called active by the depositor; ? = inconclusive; · = no result given; [ ] = dose if it differs, or a comment. This is a sample that favours compounds with a hit; in the whole collection about 10% have one here. The call rests on the fitted dose curve; in most records, active means well fitted curve in the direction sought with a large enough effect; inconclusive means small, poorly fitted or top-dose-only effect, or another doubt; inactive means no such curve, though single readings can be large; an effect the other way counts as inactive or inconclusive. Potency means the concentration at half of the fitted maximal effect.
SMILES,RORg inh,SW480 rerep,VP16 counter,MCF10A rereplic,ELG1 repair inh
Cc1ccc(NC(=S)NNc2ccc([N+](=O)[O-])cc2S(=O)(=O)Nc2ccccc2C(=O)O)cc1C,-34%,-3%,-27%,?,-5%
CC[C@@H]1C(c2cccc(C)c2)=NN(c2ccc(Br)cc2)[C@H]1C(=O)N1CCOC1=O,4%,·,-4%,·,·
Cc1cccc2c1ncc1c(=O)n(-c3ccccc3)[nH]c12,-18%,1%,-6%,10%,?
N/C(=N\OC(=O)c1ccc(Cl)cc1Cl)c1ccc(Cl)cc1,1%,-2%,-10%,3%,?
c1ccc(Nc2ccccn2)nc1,-3%,1%,6%,-2%,10%
CC(C)(C)CC(C)(C)c1ccc(O)c(CN2CCN(CCC#N)CC2)c1,25µM*,?,-24%,18µM*,-16%
Cc1ccc(-n2nc(C)c(NC(=O)CCl)c2C)cc1C,?,?,-14%,12%,?
CCC(=O)NC(c1cccs1)c1ccc2cccnc2c1O (centres undefined),0.5µM*,?,1.1µM*,22%,3.7µM*
CCCCNC(=O)CSc1nc2ccc(Nc3nc(N4CCOCC4)nc(N4CCOCC4)n3)cc2s1,-9%,6%,-7%,?,5.8µM*
CCc1ccc(NC(=O)CN(N=Nc2nonc2C)c2nonc2C)cc1,4µM*,-2%,?,1%,?
COc1ccc(N2C(S)=C(C#N)C(=O)NC2c2ccc(OC)c(OC)c2)cc1 (centres undefined),11µM*,14%,-28%,25%,7%
C[N+](C)(CCCOc1ccccc1)c1ccccc1,13%[16.9 µM],·,-3%[17 µM],·,·
COc1ccc(CC(=O)NNC2=Nc3cccc4cccc2c34)cc1,8.9µM*,16µM*,-19%,21µM*,0%
O=C(CCCCCNc1nc(=S)[nH]c2ccccc12)NCCc1ccc(Cl)cc1,?,17%,-12%,?,0%
Cc1cc(C(=O)CN2C(=O)C(=O)N(Cc3ccccc3)C2=O)c(C)n1Cc1ccccc1,·,-3%,·,14%,16%
CN(C(=O)COC(=O)c1ccccc1C(=O)N1CCN(c2ccccc2)CC1)c1ccccc1,14%,-5%,-13%,2%,-5%
COc1ccc(/C=C/c2nc3cc(-c4ccccc4)ccc3o2)cc1O,32µM*,18µM*,?,5.8µM*,?
COc1cc(/C=C/c2ccc3cccc(OC)c3n2)c(O)c([N+](=O)[O-])c1,-35%,-1%,-3%,4%,1%
Cc1cc2c(cc1C)C(c1ccccc1F)CC(=O)N2 (centres undefined),-18%,?,-2%,24%,?
O=C(COC(=O)c1c[nH]c(=O)[nH]c1=O)Nc1cccc([N+](=O)[O-])c1,·,-3%,·,-6%,19%
CCN(CC)S(=O)(=O)c1ccc(C(=O)Nc2nnc(-c3ccco3)o2)cc1,0.56µM*,?,1.3µM*,1%,21µM*
CCOc1ncc(S(=O)(=O)N2CCN(CC)CC2)cc1C(=O)O,-19%,9%,2%,1%,12%
COc1ccccc1/C=C\C(=O)NCC(=O)N/N=C/c1ccc(O)cc1O,-12%,-3%,-2%,?,23µM*
CN(C)c1cc(-c2cccc(C(F)(F)F)c2)oc(=O)c1Cl,·,0%,·,?,·
COc1cc(CNC2CCCCCCC2)cc(Br)c1OCC#N,1%,?,-19%,?,?
COc1cccc(NC(=S)NCc2ccccc2)c1,10µM*,-17%,8.9µM*,-6%,?

# High-throughput results as filed in PubChem.
